Some test systems named below: HT29 colon; SNB-75 CNS; SNB-19 CNS; U251 CNS; PC-3 prostate; SK-MEL-5 melanoma; UACC-62 melanoma; LOX IMVI melanoma; SK-MEL-28 melanoma; SK-MEL-2 melanoma; SN12C renal; UO-31 renal; ACHN renal; CAKI-1 renal; A498 renal; CCRF-CEM leukemia; MOLT-4 leukemia; SR leukemia; TK-10 renal.
Holding throughout (assay): NCI-60 one-dose screen, 48 h (100 = growth as untreated, 0 = no growth, -100 = all killed)
Holding throughout (settings): 10 µM

The panel holds about 83,000 compounds, 20% with a hit somewhere; the sample as a whole holds those more often.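 Negative percent growth values reflect cell death: -40 means 40% of the cells present at the start died, and -100 means all died.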 Unmarked numbers belong to inactive results. Active and inactive are the calls of the source. The calls were made as follows: active = growth percent below 10; inactive = the rest.

Among the data in PubChem BioAssay (NCI) are growth values, retold here.

As to `O=C(Nc1ccc(CO)cc1)c1ccccc1Nc1ccnc(C(F)(F)F)c1`, the growth was 109% in the assay with HT29 colon; 87.8% in the assay with SNB-75 CNS; 106% with SNB-19 CNS; 95.4% in the assay on U251 CNS; 99.5% with PC-3 prostate; 107% in the assay on SK-MEL-5 melanoma. Moreover, the growth in the assay with UACC-62 melanoma is 95.4%; with LOX IMVI melanoma, 92.2%; with SK-MEL-28 melanoma, 101%; in the assay with SK-MEL-2 melanoma, 123%; in the assay with SN12C renal, 95.6%; with UO-31 renal it was 81.5%. The growth in the assay on ACHN renal is 103%; in the assay with CAKI-1 renal it was 95.8%; with A498 renal, 95.7%; in the assay with CCRF-CEM leukemia, 89.7%; with MOLT-4 leukemia, 98.4%; with SR leukemia, 82.9%.
In the case of `O=C1NC(=O)N(Cc2ccccc2)CC1Br` (stereo not drawn), the growth in the assay with HT29 colon was 77.3%; with SNB-75 CNS, 91.4%; in the assay with SNB-19 CNS, 90.6%; in the assay with U251 CNS, 59.6%; in the assay on PC-3 prostate it was 73.1%; with SK-MEL-5 melanoma it was 77.5%. Also, the growth was 72.8% in the assay with UACC-62 melanoma; 25.8% in the assay on LOX IMVI melanoma; 97.7% with SK-MEL-28 melanoma; 70.4% in the assay on SK-MEL-2 melanoma; 56.3% in the assay on SN12C renal; 77.6% with UO-31 renal. The growth is 86.3% with TK-10 renal; 70.5% in the assay on ACHN renal; 129% in the assay on A498 renal; 13% in the assay on CCRF-CEM leukemia; 57.7% with MOLT-4 leukemia; 19.7% in the assay with SR leukemia.
Turning to `COc1cc(-c2cc(/C=C3\C(=O)Nc4cc(Cl)ccc43)[nH]n2)cc(OC)c1OC`, the growth with HT29 colon is 28.3%; in the assay with SNB-75 CNS, -5.23% (active); in the assay on SNB-19 CNS, 46.7%; in the assay on U251 CNS it was 40.4%; in the assay with PC-3 prostate, 4.7% (active); with SK-MEL-5 melanoma, -49.5% (active). The growth in the assay on UACC-62 melanoma was -51.5% (active); in the assay on LOX IMVI melanoma it was 6.79% (active); with SK-MEL-28 melanoma, 19.9%; in the assay on SK-MEL-2 melanoma, 51.9%; with SN12C renal, 12.1%; in the assay with UO-31 renal it was 30.4%. Also, the growth in the assay on TK-10 renal is 60.9%; with ACHN renal, 58%; in the assay on A498 renal, 50.4%; with CCRF-CEM leukemia, 13.2%; in the assay with MOLT-4 leukemia, 13.5%; in the assay on SR leukemia, 16.8%.
`CCOC(=O)N1C/C(=C/c2ccc(Cl)cc2)C(=O)/C(=C/c2ccc(Cl)cc2)C1`: the growth with HT29 colon is -40% (active); in the assay on SNB-75 CNS it was 66%; in the assay on SNB-19 CNS, 77.3%; with U251 CNS it was 12.1%; with PC-3 prostate it was 49.4%; with SK-MEL-5 melanoma, 88.1%. Moreover, the growth is 67.6% in the assay with UACC-62 melanoma; -56.8% (active) in the assay on LOX IMVI melanoma; 105% with SK-MEL-28 melanoma; 84.7% with SK-MEL-2 melanoma; 72.2% in the assay with SN12C renal; 45.2% with UO-31 renal. The growth in the assay on TK-10 renal was 99.5%; in the assay on ACHN renal, 74.7%; in the assay with A498 renal, 79.7%; with CCRF-CEM leukemia, 26%; with MOLT-4 leukemia it was 21.5%; with SR leukemia, -5.62% (active).
Consider `COc1ccccc1CNCCCN1C(=O)c2ccc3c4c(ccc(c24)C1=O)C(=O)N(CCCN)C3=O`, for which the growth with HT29 colon is -51.1% (active); with SNB-75 CNS, 39.3%; with SNB-19 CNS, -5.76% (active); with U251 CNS, -46.6% (active); in the assay on PC-3 prostate it was -8.32% (active); in the assay on SK-MEL-5 melanoma it was -97.5% (active). Moreover, the growth with UACC-62 melanoma was -90.2% (active); in the assay on LOX IMVI melanoma it was -61% (active); with SK-MEL-28 melanoma, 5.1% (active); with SK-MEL-2 melanoma, -57.3% (active); in the assay with SN12C renal it was -89% (active); in the assay with UO-31 renal, -20.8% (active). Besides, the growth in the assay on TK-10 renal was -3.35% (active); in the assay on CAKI-1 renal it was 31.3%; with A498 renal, -0.046% (active); in the assay with CCRF-CEM leukemia, -10.4% (active); in the assay on SR leukemia, 5.24% (active).
With `O=C(C[P+](c1ccccc1)(c1ccccc1)c1ccccc1)C[P+](c1ccccc1)(c1ccccc1)c1ccccc1`, the growth with HT29 colon is -77.3% (active); in the assay with SNB-75 CNS, -22.6% (active); in the assay with SNB-19 CNS it was 20.3%; in the assay with U251 CNS, -91.8% (active); with PC-3 prostate, -77.7% (active); in the assay with SK-MEL-5 melanoma, -88.9% (active). For the same compound, the growth is -79.6% (active) in the assay on UACC-62 melanoma; -87.2% (active) with LOX IMVI melanoma; -42% (active) with SK-MEL-28 melanoma; -79.8% (active) in the assay with SK-MEL-2 melanoma; -45.9% (active) in the assay with SN12C renal; -98.2% (active) in the assay on UO-31 renal. Besides, the growth was -94.1% (active) in the assay on TK-10 renal; -96.1% (active) with CAKI-1 renal; -93.8% (active) in the assay on A498 renal; -24% (active) in the assay on CCRF-CEM leukemia; -28.9% (active) with MOLT-4 leukemia; -19.6% (active) with SR leukemia.
Consider `COc1ccc(-c2cc(/C=C3\C(=O)Nc4ccc(Cl)cc43)[nH]n2)cc1OC`, for which the growth is 93.5% in the assay on HT29 colon; 64.2% in the assay on SNB-75 CNS; 90.9% with SNB-19 CNS; 95.2% in the assay with U251 CNS; 88.4% in the assay on PC-3 prostate; 73% with SK-MEL-5 melanoma. Besides, the growth in the assay on UACC-62 melanoma was 95.9%; in the assay with LOX IMVI melanoma it was 90.5%; in the assay on SK-MEL-28 melanoma, 99.3%; in the assay with SK-MEL-2 melanoma, 99.5%; with SN12C renal, 87.1%; with UO-31 renal, 71.1%. In addition, the growth in the assay on TK-10 renal was 90%; with CAKI-1 renal it was 81.3%; in the assay with A498 renal, 76%; in the assay on CCRF-CEM leukemia it was 72.2%; in the assay with MOLT-4 leukemia, 57.5%; in the assay with SR leukemia, 55.2%.
Take `Clc1ccc(Nc2ccnc(NCCNc3ccnc4cc(Cl)ccc34)n2)cc1`: the growth in the assay on HT29 colon was -37.4% (active); in the assay with SNB-75 CNS it was 4.36% (active); with SNB-19 CNS it was 69.6%; in the assay on U251 CNS it was -48% (active); in the assay with PC-3 prostate, 14.7%; in the assay with SK-MEL-5 melanoma, -100% (active). For the same compound, the growth with UACC-62 melanoma was -79.5% (active); in the assay with LOX IMVI melanoma, -79.5% (active); in the assay on SK-MEL-28 melanoma, -100% (active); with SK-MEL-2 melanoma it was -76.1% (active); in the assay with SN12C renal, 48%; in the assay with UO-31 renal, -26.3% (active). Also, the growth is -29.9% (active) with TK-10 renal; -7.16% (active) with ACHN renal; 17.9% in the assay on A498 renal; 1.25% (active) in the assay on CCRF-CEM leukemia; -28% (active) in the assay on MOLT-4 leukemia; -22.3% (active) with SR leukemia.
